Drawing on PubChem BioAssay (NCATS), this text covers Potency for 40 compounds.

Activity calls are given as the source filed them. Entries that show only a call come without a potency. Calls come from the whole dose curve; as a rule, active = well fitted curve in the direction sought with a large enough effect; inconclusive = small, poorly fitted or top-dose-only effect, or another doubt; inactive = no such curve, though single readings can be large or run the other way.

The test in a line: qHTS for compounds that reverse cellular toxicity of Amyloid beta (A-beta) peptide in yeast: LOPAC Validation Assay (AID 720559). To be noted: yeast expressing A-beta; Potency: rescue of growth toxicity; series mostly up to 46.1 µM. The source says: The A-beta peptide is produced by the processing of the amyloid precursor protein (APP) by two proteases, beta and gamma secretases. […] A-beta42 is regarded as the most amyloidogenic form due to its hydrophobicity; however, precisely how A-beta42 induces neurotoxicity is unclear. To understand further this biology and its potential therapeutic implications for human neurodegenerative disease, a quantitative high-throughput screen for compounds that reverse the cellular toxicity of the A-beta peptide was developed.
A yeast based screen was used because it recapitulates the salient feature of protein mis-folding disorder accurately. This cell-based phenotypic screen provides a significant, unbiased advantage by letting the compounds and models inform us which proteins or pathways are most relevant. The ideal chemical candidates would therefore have activity in both our primary yeast and secondary neuronal toxicity assays, as well as in mouse models. They will be valuable tools for dissecting diverse protein homeostasis pathologies and could potentially become the focus for future pre-clinical development. For this […] assay, inhibition of A-beta rescues the toxic effect in the yeast cell, resulting in increase of signals.
NIH Chemical Genomics Center [NCGC]
NIH Molecular Libraries Probe Centers Network [MLPCN]
Assay Submitter (PI): Susan Lindquist, Whitehead Institute, Massachusetts Institute of Technology
[1] Vassar R,et al (1999). Beta-secretase cleavage of Alzheimer's amyloid precursor protein by the transmembrane aspartic protease BACE. Science. 286: 735-741.
[2] Yan R, et al (1999). Membrane-anchored aspartyl protease with Alzheimer's disease beta-secretase activity. Nature.
Two and a half microliter / well of yeast growth medium were dispensed in a 1536 assay plate. Compounds were pinned using the Kalypsys robotic system followed by addition of 2.5 uL / well yeast solution. The assay plates were incubated at 30 C. After 48 hr, the absorbance signal at 600 nm was obtained using the PerkinElmer ViewLux plate reader to assess yeast growth. The data was normalized to the positive control of an equimolar mixture of ferric chloride (FeCl3) and clioquinol and to the negative control DMSO.
Regarding `CC(C)ON([C@@H](C(=O)NO)C(C)C)S(=O)(=O)c1ccc(-c2ccccc2)cc1`, the Potency result is “inactive”.
As for `COc1ccc(NC(=O)/C=C/c2ccc(Cl)cc2)cc1`, the Potency result is “inactive”.
Consider `CC12C(=O)OC(=O)C1(C)C1CCC2O1` (stereo not given), for which the Potency result was “inactive”.
Turning to `NO`, the Potency entry is “inactive”.
On to `C=CC(=O)c1ccc(CCCCCC)cc1`, for which the Potency result is “inactive”.
With `O=C(O)/C=C/C(O)c1ccc(Cl)cc1` (stereo not given), the Potency entry was “inactive”.
Take `COc1ccc(/C=C/C(=O)Nc2ccccc2C(=O)O)cc1OC`: the Potency entry is “inactive”.
For the compound `N=c1ccn2c(n1)O[C@H]1[C@H](O)[C@@H](CO)O[C@H]12`, the Potency result is “inactive”.
For the compound `CN1CCc2cc(O)c(O)cc2C(c2ccccc2)C1` (stereo not given), the Potency result was “inactive”.
Regarding `Cc1ccc(O)c(N=Nc2ccccc2)n1`, the Potency result is “inactive”.
For `Nc1ncnc2c1ncn2[C@@H]1O[C@H](COP(=O)(O)CP(=O)(O)OP(=O)(O)O)[C@@H](O)[C@H]1O`, the Potency result was “inactive”.
As for `c1cnc2c(c1)ccc1cccnc12`, the entry is “inactive”.
As for `O=C1O/C(=C/Br)CCC1c1cccc2ccccc12` (stereo not given), the entry is “inactive”; as for `CC(C)(C=O)Cc1cc(C(C)(C)C)c(O)c(C(C)(C)C)c1`, “inactive”.
`COC1=C(OC)C(=O)c2ccccc2C1=O`: the Potency result is “inactive”.
As for `CN(C)C(N)=NCCC[C@H](N)C(=O)O`, the entry is “inactive”.
In the case of `O=[N+]([O-])c1ccc2c(c1)S(=O)(=O)C=C2`, the Potency result is “inactive”.
For `O=C(c1ccc(OCCCc2cnc[nH]2)cc1)C1CC1`, the Potency entry is “inactive”.
For `Brc1c(Br)c(Br)c2n[nH]nc2c1Br`, the Potency entry was “inactive”.
For the compound `NCCSSCCN`, the Potency result is “inactive”.
Turning to `Fc1ccc(C(OCCCc2cnc[nH]2)c2ccc(F)cc2)cc1`, the Potency result is “inactive”.
For `OCC1O[C@H]([S-])[C@H](O)[C@@H](O)[C@@H]1O.[Au+]` (stereo not given in full), the Potency result is “inactive”.
Next, `CN=c1nc(-c2ccccc2)n(-c2ccccc2)s1`: “inactive”; `CC(C)(C)c1ccc(S(=O)(=O)/C=C/C#N)cc1`: “inactive”; `NC(=S)NCCC[C@H](N)C(=O)O`: “inactive”.
Regarding `O=S(=O)(c1cccc2c(I)cccc12)N1CCCNCC1`, the Potency entry was “inactive”.
For `O=C(O)[C@@H]1C[C@H](C(=O)O)N1`, the Potency entry was “inactive”.
Regarding `CCC1C(=O)OCC1Cc1cncn1C` (stereo not given), the Potency entry is “inactive”.
In the case of `O=C(O)CC1CC(c2ccccc2)=NO1` (stereo not given), the Potency entry was “inactive”.
As for `CC1CN(S(=O)(=O)c2cccc3cnccc23)CCN1` (stereo not given), the entry is “inactive”.
Consider `C=CC(C)=C[C@@]1(C)SC(=O)C(C)=C1O`, for which the Potency result is “inactive”.
For the compound `OC[C@H]1O[C@@H](n2cnc3c(NC4CCCC4)ncnc32)[C@H](O)[C@@H]1O`, the Potency result was “inactive”.
Next, `CCCCCCCCCCCCCCCCCC(=O)OC(CC(=O)O)C[N+](C)(C)C` (stereo not given): “inactive”; `CN1CC(=O)N/C1=N/C(=O)Nc1cccc(Cl)c1`: “inactive”.
`Fc1cccc(/C=N/N=C/c2cccc(F)c2)c1`: the Potency result is “inactive”.
With `COc1cc2c(CCNC(C)=O)c[nH]c2cc1Cl`, the Potency entry is “inactive”.
On to `Cc1ccc(C(=O)O[C@H](C(=O)O)[C@@H](OC(=O)c2ccc(C)cc2)C(=O)O)cc1` (tested in a mixture with another compound), for which the Potency result is “inactive”.
Turning to `CSc1nc(N)c2ncn([C@@H]3O[C@H](COP(=O)(O)OP(=O)(O)OP(=O)(O)O)[C@@H](O)[C@H]3O)c2n1`, the Potency entry is “inactive”.
Next, `Oc1ccc(C2CNCc3sccc32)cc1O` (stereo not given): “inactive”; `Clc1ccc(N2CCN(Cc3cc4ccccn4n3)CC2)cc1`: “inactive”.
